The text below walks through data of PubChem BioAssay.

For part of these data: Entries with a potency or affinity are not part of this list. Activity calls are given as the source filed them. Unless noted, how the calls were made is not given here.

For assay [1], the target named is Cell division control protein 42 homolog (Homo sapiens) (UniProt P60953). Description: activated mutant Cdc42 GTP-binding inhibitors, dose response, biochemical, multiplex bead flow cytometry, Bodipy-FL-GTP (AID 1333;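 active means fitted half-maximal concentration within the tested dose range, moderate curve steepness, a statistically real signal drop, and little compound fluorescence or tag-binding interference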).
Chain of Cell division control protein 42 homolog (Homo sapiens) (P60953 whole entry, looked up): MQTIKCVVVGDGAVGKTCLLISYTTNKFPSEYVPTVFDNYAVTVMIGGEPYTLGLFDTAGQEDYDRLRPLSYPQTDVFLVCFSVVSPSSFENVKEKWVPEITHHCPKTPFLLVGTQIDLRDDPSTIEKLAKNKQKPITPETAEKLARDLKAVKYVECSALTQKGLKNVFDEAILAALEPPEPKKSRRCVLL
The target is the same in assay [2]. Description: wildtype Cdc42 GTP-binding inhibitors, dose response, biochemical, multiplex bead flow cytometry, Bodipy-FL-GTP (AID 1334;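 active means fitted half-maximal concentration within the tested range, moderate curve steepness, significant signal drop, and little compound fluorescence or bead-linkage interference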). Conditions: bead-based flow cytometry, Bodipy-FL-GTP binding to GST-Cdc42; at 100 µM (top of the series) unless noted. A general note: A flow cytometer gives signals particle by particle.
Assay [3] concerns the target GTPase HRas (Homo sapiens) (UniProt P01112). The assay is described as follows: inhibitors of GTP binding to wildtype Ras, dose response, biochemical, multiplex bead flow cytometry (AID 1335;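 active means fitted half-maximal concentration within 10 nM to 100 µM, steepness 0.5 to 2, significant signal drop, low assay interference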). The note with it: bead-based flow cytometry, Bodipy-GTP binding to GST-Ras; at 100 µM (top of the series) unless noted.
The subject of assay [4] is Ras-related protein Rab-7a (dog), GTP binding. Description: Rab7 GTP binding inhibitors, potency, dose response, biochemical, wildtype, multiplex bead flow cytometry (AID 1336).
Assay [5] addresses Ras-related C3 botulinum toxin substrate 1 (Homo sapiens) (UniProt P63000). Description: wildtype Rac1 GTP binding inhibitors, dose response, biochemical, multiplex bead flow cytometry (AID 1340;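 active means dose curve with midpoint inside tested range, moderate steepness, plateau gap beyond fit error, low compound glow and bead-link interference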). The note with it: GST-Rac1 beads, Bodipy-FL-GTP binding; at 100 µM (top of the series) unless noted.
The target in assay [6] is GTPase HRas (Homo sapiens) (UniProt P01112). Description: activated Ras mutant GTP binding inhibitors, dose response, biochemical, multiplex bead flow cytometry (AID 1341;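 active means dose-response curve with midpoint inside the tested range, moderate steepness, significant amplitude and little compound fluorescence or bead-attachment interference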;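 further: GST-tagged constitutively activated Ras mutant immobilized on beads and multiplexed with other GTPases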).
Chain of GTPase HRas (Homo sapiens) (P01112 whole entry, looked up): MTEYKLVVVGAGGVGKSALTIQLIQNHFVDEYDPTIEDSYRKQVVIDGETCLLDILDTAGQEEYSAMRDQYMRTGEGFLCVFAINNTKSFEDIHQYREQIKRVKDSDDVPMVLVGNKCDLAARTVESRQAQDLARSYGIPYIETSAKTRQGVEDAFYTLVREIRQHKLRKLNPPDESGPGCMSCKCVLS

For `O=C(O)c1ccccc1NCc1ccc2c(c1)OCO2`, the result in assay [1], in assay [4] and in assay [6] was inactive. In addition, in assay [2], the fluorescence, percent of control (lower = inhibition) turned out to be 69.6%. Moreover, the GTP binding, percent of control in assay [3] was found to be 89.5%. For the same molecule, the GTP binding signal, raw median fluorescence (lower = inhibition) (MCF (arbitrary fluorescence units)) in assay [5] amounted to 54.

Consider `CC(Sc1nnc(NC2CCCCC2)s1)C(=O)Nc1ccc2c(c1)C(=O)c1ccccc1C2=O` (stereo unspecified), for which the molecule was called inactive in assay [1], in assay [4] and in assay [6]. The fluorescence, percent of control (lower = inhibition) in assay [2] came out at 49.1%. For the same molecule, the GTP binding, percent of control in assay [3] came to 61.4%. In assay [5], this molecule came in with a GTP binding signal, raw median fluorescence (lower = inhibition) (MCF (arbitrary fluorescence units)) of 161.

Take `CO/N=C/NC(=O)NOCc1ncc(C(F)(F)F)cc1Cl`: the result in assay [1], in assay [4] and in assay [6] was inactive. Further, in assay [2], the fluorescence, percent of control (lower = inhibition) turned out to be 38.1%. The molecule further showed a GTP binding, percent of control in assay [3] of 86.2%. This molecule also gave a GTP binding signal, raw median fluorescence (lower = inhibition) (MCF (arbitrary fluorescence units)) in assay [5] of 295.

Take `COc1ccccc1NC(=O)CSc1ccc2nnc(-c3cccnc3)n2n1`: the molecule was classed as inactive in assay [1], in assay [4] and in assay [6]. For the same molecule, the fluorescence, percent of control (lower = inhibition) in assay [2] is 36.4%. In assay [3], the GTP binding, percent of control turned out to be 49%. In assay [5], the GTP binding signal, raw median fluorescence (lower = inhibition) (MCF (arbitrary fluorescence units)) was determined as 114.

On to `Cc1c(NS(=O)(=O)c2ccc3c(c2)Cc2ccccc2-3)c(=O)n(-c2ccccc2)n1C`, for which the molecule was classed as inactive in assay [1], in assay [4] and in assay [6]. This molecule also had a fluorescence, percent of control (lower = inhibition) in assay [2] of 30.4%. Moreover, the GTP binding, percent of control in assay [3] is 80%. In addition, the GTP binding signal, raw median fluorescence (lower = inhibition) (MCF (arbitrary fluorescence units)) in assay [5] is 238.

In the case of `C/C(=N\NC(=O)c1c[nH]c2ccccc12)c1ccc(C)o1`, the call in assay [1], in assay [4] and in assay [6] was inactive. For the same molecule, the fluorescence, percent of control (lower = inhibition) in assay [2] was found to be 29.9%. Further, the GTP binding, percent of control in assay [3] is 68.2%. For the same molecule, in assay [5], the GTP binding signal, raw median fluorescence (lower = inhibition) (MCF (arbitrary fluorescence units)) is 150.

`CC1=CC(=O)C=C(C)C1=NOS(=O)(=O)c1ccccc1`: the molecule was classed as inactive in assay [1], in assay [4] and in assay [6]. In assay [2], the fluorescence, percent of control (lower = inhibition) was found to be 29.6%. The same molecule showed a GTP binding, percent of control in assay [3] of 81.2%. In assay [5], this molecule gave a GTP binding signal, raw median fluorescence (lower = inhibition) (MCF (arbitrary fluorescence units)) of 223.

In the case of `O=C(Cn1cnc2cc([N+](=O)[O-])ccc2c1=O)NCCc1ccc(Cl)cc1`, the molecule was classed as inactive in assay [1], in assay [4] and in assay [6]. In assay [2], this molecule displayed a fluorescence, percent of control (lower = inhibition) of 36.8%. The molecule further yielded a GTP binding, percent of control in assay [3] of 85.2%. Also, the GTP binding signal, raw median fluorescence (lower = inhibition) (MCF (arbitrary fluorescence units)) in assay [5] came out at 244.

`Cc1ccccc1CNCc1ccc(C(=O)O)s1`: the molecule was classed as inactive in assay [1], in assay [4] and in assay [6]. In addition, the fluorescence, percent of control (lower = inhibition) in assay [2] turned out to be 61.7%. The GTP binding, percent of control in assay [3] is 87%. This molecule had a GTP binding signal, raw median fluorescence (lower = inhibition) (MCF (arbitrary fluorescence units)) in assay [5] of 32.5.

In the case of `COCCNC(=O)c1cnn2c(C(F)F)cc(-c3ccccc3)nc12`, the outcome in assay [1], in assay [4] and in assay [6] was inactive. The same molecule registered a fluorescence, percent of control (lower = inhibition) in assay [2] of 40%. This molecule gave a GTP binding, percent of control in assay [3] of 85.2%. The molecule also came in with a GTP binding signal, raw median fluorescence (lower = inhibition) (MCF (arbitrary fluorescence units)) in assay [5] of 204.

As for `O=C(O)/C=C\C(=O)Nc1cccc(C(=O)Nc2cccc(O)c2)c1`, the result in assay [1], in assay [4] and in assay [6] was inactive. This molecule also had a fluorescence, percent of control (lower = inhibition) in assay [2] of 38.6%. This molecule also came in with a GTP binding, percent of control in assay [3] of 84.2%. Besides, the GTP binding signal, raw median fluorescence (lower = inhibition) (MCF (arbitrary fluorescence units)) in assay [5] turned out to be 162.

On to `Nc1c([N+](=O)[O-])cc(-c2cnc[nH]2)cc1[N+](=O)[O-]`, for which the outcome in assay [1], in assay [4] and in assay [6] was inactive. Further, the fluorescence, percent of control (lower = inhibition) in assay [2] was 38.5%. Also, in assay [3], the GTP binding, percent of control is 81.1%. In assay [5], this molecule came in with a GTP binding signal, raw median fluorescence (lower = inhibition) (MCF (arbitrary fluorescence units)) of 190.

On to `Cc1ccc(-c2nnc(-c3ccccc3S(=O)(=O)Cc3ccc(Cl)cc3)o2)cc1`, for which the molecule was called inactive in assay [1], in assay [4] and in assay [6]. In assay [2], this molecule came in with a fluorescence, percent of control (lower = inhibition) of 90.3%. For the same molecule, in assay [3], the GTP binding, percent of control is 165%. The molecule also gave a GTP binding signal, raw median fluorescence (lower = inhibition) (MCF (arbitrary fluorescence units)) in assay [5] of 184.

On to `CC1Cc2ccccc2N1S(=O)(=O)c1cccc(C(=O)NCCCO)c1` (stereo unspecified), for which the molecule was classed as inactive in assay [1], in assay [4] and in assay [6]. For the same molecule, the fluorescence, percent of control (lower = inhibition) in assay [2] was 38.5%. In assay [3], the GTP binding, percent of control amounted to 85.5%. Besides, the GTP binding signal, raw median fluorescence (lower = inhibition) (MCF (arbitrary fluorescence units)) in assay [5] was found to be 323.

Consider `Cc1ccc(OCc2ccccc2C)c(C(=O)O)c1`, for which the molecule was called inactive in assay [1], in assay [4] and in assay [6]. Besides, the fluorescence, percent of control (lower = inhibition) in assay [2] worked out at 58.3%. In addition, the GTP binding, percent of control in assay [3] worked out at 207%. In assay [5], this molecule showed a GTP binding signal, raw median fluorescence (lower = inhibition) (MCF (arbitrary fluorescence units)) of 54.4.

Take `Nc1nc2c(c(=O)[nH]1)C(c1cccc3ccccc13)C1=C(N2)c2ccccc2C1=O` (stereo unspecified): the call in assay [1], in assay [4] and in assay [6] was inactive. The same molecule came in with a fluorescence, percent of control (lower = inhibition) in assay [2] of 31%. In assay [3], this molecule displayed a GTP binding, percent of control of 75.5%. In assay [5], this molecule displayed a GTP binding signal, raw median fluorescence (lower = inhibition) (MCF (arbitrary fluorescence units)) of 204.
